Source: PubChem BioAssay (NCI)
Values joined by “and” are separate entries in the source; they are usually repeats but may differ in a detail not shown here. Equal values may be shown once. This is part of a sample that, as a whole, favours compounds with a hit. Of some 79,000 tested, about 15% had one in any assay. Active and inactive are the calls of the source. No stated cut-off is given here; in the data, active means growth inhibition above about 70%; inactive means the rest.

Tests used:
[1] = NCI Yeast Anticancer Drug Screen. Data for the rad52 strain (AID 147);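 further: 0% = growth of vehicle-treated control cultures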; settings: S. cerevisiae rad52 mutant growth inhibition, hits give high values
Outline: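 Compounds are applied to a genetically defined yeast strain lacking normal DNA damage repair, and inhibition of growth is expressed relative to cultures given vehicle only.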

[2] = NCI Yeast Anticancer Drug Screen. Data for the wt1 strain (AID 149);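 further: 0% = growth of vehicle-treated wt1 cultures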; settings: S. cerevisiae wt1 strain (SPY 50644) growth inhibition, hits give high values
Outline: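 Yeast wt1 strain exposed to compounds; growth inhibition measured relative to vehicle-treated controls.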

[3] = NCI Yeast Anticancer Drug Screen. Data for the rad50EPP+ strain (AID 151);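 further: 0% = growth of vehicle-treated control cultures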; settings: S. cerevisiae rad50 mutant strain, hits give high values
Outline: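 Compounds were applied to the rad50EPP+ yeast strain, which bears a defined DNA repair alteration, and growth inhibition was determined relative to vehicle-treated cultures.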

[4] = NCI Yeast Anticancer Drug Screen. Data for the mgt1 strain (AID 153); settings: S. cerevisiae mgt1 mutant growth inhibition, hits give high values
Outline: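 Strain: mgt1 yeast, one of a set carrying defined DNA damage repair or cell cycle control alterations. Compound-treated growth compared with vehicle.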

[5] = NCI Yeast Anticancer Drug Screen. Data for the rad50 strain (AID 155);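 further: 0% = growth of vehicle-only cultures of the same strain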; settings: S. cerevisiae rad50 strain growth inhibition, hits give high values
Outline: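 Yeast carrying a defined DNA repair defect were exposed to test compounds, and growth was compared with vehicle-treated controls to give percent inhibition.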

[6] = NCI Yeast Anticancer Drug Screen. Data for the mec2-1 strain (AID 157); settings: S. cerevisiae mec2-1 strain, hits give high values
Outline: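 Strain: mec2-1 (DNA repair/cell cycle alteration). Compound exposure, then growth measured; inhibition expressed relative to vehicle.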

[7] = NCI Yeast Anticancer Drug Screen. Data for the rad14 strain (AID 159);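 further: 0% = growth of vehicle-treated control cultures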; settings: S. cerevisiae rad14 strain growth inhibition, hits give high values
Outline: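 Yeast cells carrying a defined DNA-repair defect were exposed to compounds, and growth inhibition was calculated relative to vehicle-treated control cultures.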

[8] = NCI Yeast Anticancer Drug Screen. Data for the sgs1 mgt1 strain (AID 161);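 further: 0% = growth of cultures given vehicle only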; settings: S. cerevisiae sgs1 mgt1 strain, hits give high values
Outline: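 Mutant yeast exposed to compound; growth scored against vehicle-only wells.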

[9] = NCI Yeast Anticancer Drug Screen. Data for the CLN2oe strain (AID 163);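 further: 0% = growth of vehicle-only control cultures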; settings: S. cerevisiae CLN2oe strain, hits give high values
Outline: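 Growth of a genetically modified yeast strain is measured after compound exposure and compared with cultures given vehicle alone.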

[10] = NCI Yeast Anticancer Drug Screen. Data for the cln2 rad14 strain (AID 165);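 further: 0% = growth equal to vehicle treated cultures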; settings: S. cerevisiae cln2 rad14 strain, hits give high values
Outline: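 Compounds are applied to the cln2 rad14 yeast strain, and growth is then compared with that of vehicle-treated cultures to give inhibition.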

[11] = NCI Yeast Anticancer Drug Screen. Data for the bub3 strain (AID 167); settings: S. cerevisiae bub3 mutant strain, hits give high values
Outline: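 Compounds were applied to a genetically altered yeast strain carrying a cell-cycle control defect. Growth inhibition was scored against vehicle-treated controls.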

[12] = NCI Yeast Anticancer Drug Screen. Data for the wt2 strain (AID 169);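 further: 0% = growth of vehicle-treated yeast cultures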; settings: S. cerevisiae wt2 strain growth inhibition, hits give high values
Outline: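 This strain belongs to a panel of yeast strains with defined genetic alterations in DNA damage repair or cell cycle control. Compounds are applied, and growth inhibition is measured against vehicle-treated cultures.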

[13] = NCI Yeast Anticancer Drug Screen. Data for the mlh1 strain (AID 171);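 further: 0% = growth of vehicle-treated control cultures of the same strain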; settings: S. cerevisiae mlh1 strain growth inhibition, hits give high values
Outline: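 Growth of the mutant yeast strain after compound exposure, expressed as inhibition relative to vehicle-only controls.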

[14] = NCI Yeast Anticancer Drug Screen. Data for the sgs1 strain (AID 173);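 further: 0% = growth of vehicle-only control cultures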; settings: S. cerevisiae sgs1 mutant, hits give high values
Outline: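 Growth of a yeast strain bearing a defined genetic alteration is measured after compound treatment. Inhibition is expressed relative to vehicle-only controls.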

[15] = NCI Yeast Anticancer Drug Screen. Data for the mlh1 rad18 strain (AID 175); settings: S. cerevisiae mlh1 rad18 strain growth inhibition, hits give high values
Outline: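 Read-out is yeast growth inhibition, calculated against vehicle-only controls. The compound was applied to a strain engineered with DNA damage repair alterations.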

[16] = NCI Yeast Anticancer Drug Screen. Data for the rad18 strain (AID 177); settings: S. cerevisiae rad18 mutant growth inhibition, hits give high values
Outline: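 Growth of the mutant yeast strain after compound exposure, normalised to vehicle-only cultures.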

[17] = at 5.0 µM (retest, dose inferred, filed as 0.5)
[18] = at 50.0 µM (retest, dose inferred, filed as 5.0)

Measured: growth inhibition

COC1=C(N)C(=O)c2nc(-c3nc(C(=O)O)c(C)c(-c4ccc(OC)c(OC)c4O)c3N)ccc2C1=O
inactive: [8]; [17] 16% and 59% | [10]; [17] 13% and 49% | [11]; [17] 14% and 30%
active: [1]; at 1.2 µM 97% | [1]; at 3.7 µM 97% | [1]; at 11.0 µM 98% | [1]; at 33.0 µM 98% | [1]; at 100.0 µM 97% | [2]; at 1.2 µM 98% | [2]; at 3.7 µM 99% | [2]; at 11.0 µM 99% | [2]; at 33.0 µM 99% | [2]; at 100.0 µM 98% | [3]; at 1.2 µM 91% | [3]; at 3.7 µM 93% | [3]; at 11.0 µM 94% | [3]; at 33.0 µM 96% | [3]; at 100.0 µM 96% | [4]; at 1.2 µM 97% | [4]; at 3.7 µM 98% | [4]; at 11.0 µM 98% | [4]; at 33.0 µM 98% | [4]; at 100.0 µM 98% | [5]; at 1.2 µM 96% | [5]; at 3.7 µM 97% | [5]; [17] 96% and 98% | [5]; at 11.0 µM 97% | [5]; at 33.0 µM 98% | [5]; [18] 97% and 98% | [5]; at 50.0 µM 93.5% and 92.5% | [5]; at 100.0 µM 97% | [6]; at 1.2 µM 96% | [6]; at 3.7 µM 98% | [6]; [17] 97% and 99% | [6]; at 11.0 µM 99% | [6]; at 33.0 µM 99% | [6]; [18] 98% and 99% | [6]; at 50.0 µM 94% | [6]; at 100.0 µM 98% | [7]; at 1.2 µM 98% | [7]; at 3.7 µM 98% | [7]; at 11.0 µM 98% | [7]; at 33.0 µM 98% | [7]; at 100.0 µM 98% | [8]; [18] 98% and 96% | [8]; at 50.0 µM 94.2% and 93.8% | [9]; at 1.2 µM 89% | [9]; at 3.7 µM 93% | [9]; at 11.0 µM 96% | [9]; at 33.0 µM 97% | [9]; at 100.0 µM 96% | [10]; [18] 98% and 92% | [10]; at 50.0 µM 93% and 92.2% | [11]; at 1.2 µM 95% | [11]; at 3.7 µM 97% | [11]; at 11.0 µM 98% | [11]; at 33.0 µM 97% | [11]; [18] 98% and 93% | [11]; at 50.0 µM 94% and 92.8% | [11]; at 100.0 µM 98% | [12]; at 1.2 µM 91% | [12]; at 3.7 µM 97% | [12]; at 11.0 µM 97% | [12]; at 33.0 µM 98% | [12]; at 100.0 µM 97% | [13]; at 1.2 µM 95% | [13]; at 3.7 µM 98% | [13]; at 11.0 µM 98% | [13]; at 33.0 µM 98% | [13]; at 100.0 µM 97% | [14]; at 1.2 µM 95% | [14]; at 3.7 µM 97% | [14]; at 11.0 µM 98% | [14]; at 33.0 µM 98% | [14]; at 100.0 µM 97% | [15]; [17] 97% and 99% | [15]; [18] 97% and 98% | [15]; at 50.0 µM 93% and 92.5% | [16]; at 1.2 µM 96% | [16]; at 3.7 µM 98% | [16]; at 11.0 µM 98% | [16]; at 33.0 µM 97% | [16]; at 100.0 µM 97%

CCCCc1nnc(NS(=O)(=O)c2ccc(C)cc2)s1
inactive: [1]; at 1.2 µM -14% | [1]; at 3.7 µM -20% | [1]; at 11.0 µM -3% | [1]; at 33.0 µM 37% | [2]; at 1.2 µM -35% | [2]; at 3.7 µM -32% | [2]; at 11.0 µM -18% | [2]; at 33.0 µM 19% | [3]; at 1.2 µM -29% | [3]; at 3.7 µM -34% | [3]; at 11.0 µM -30% | [3]; at 33.0 µM -21% | [3]; at 100.0 µM -35% | [4]; at 1.2 µM -25% | [4]; at 3.7 µM -28% | [4]; at 11.0 µM -12% | [4]; at 33.0 µM 25% | [5]; at 1.2 µM -15% | [5]; at 3.7 µM -13% | [5]; [17] 48% | [5]; at 11.0 µM 0% | [5]; at 33.0 µM 45% | [6]; at 1.2 µM -21% | [6]; at 3.7 µM -19%
active: [1]; at 100.0 µM 83% | [2]; at 100.0 µM 84% | [4]; at 100.0 µM 85% | [5]; [18] 94% | [5]; at 50.0 µM 72% | [5]; at 100.0 µM 86%
